Entries with a potency or affinity are not part of this list. Unmarked numbers belong to inactive results.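 How the source made its calls: active means cell killing with a fitted half-effect concentration at or below twice the top valid dose; inconclusive means flat curve with 30 to 70 percent drop, or poor fit; inactive means the rest.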
Test: HEK293T cell cytotoxicity, dose response, cytotoxicity control, ATP luminescence, cherry-pick, set 6 (AID 1053126);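 further: 0% = neutral control wells and -100% = mitoxantrone 10 µM positive control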
Details: HEK293T viability, CellTiter-Glo ATP luminescence, 72 h; series mostly up to 26 µM; activity change, negative = cytotoxicity: at the top concentration

| Compound | activity change, negative = cytotoxicity |
| --- | --- |
| Cc1cc(-n2c(=O)c(C#N)cc3c(=O)n4ccccc4nc32)no1 | -11.8% |
| Cc1cccn2c(=O)c3cc(C(=O)NCc4ccco4)c(=N)n(CCc4ccccc4)c3nc12 | -5.68% |
| CC(=O)NNc1cc(N2CCOCC2)nc(N2CCOCC2)n1 | -6.77% |
| Cc1noc(C)c1S(=O)(=O)N(CC(=O)N1CCCCCC1)c1ccc(C(C)C)cc1 | -16.6% |
| Cc1oc(/N=C/c2ccc(O)cc2O)c(C#N)c1C | -8.77% |
| CN1c2ccc(Cl)cc2C(=O)NC1C1CC=CCC1 (stereo not drawn) | 5.93% |
| CC(=O)OC[C@@H]1CN(Cc2ccccc2)C[C@H](n2cnc3c(N(C)C(C)C)ncnc32)O1 | -10.5% |
| CC(=O)c1cc2ccc(O)cc2oc1=O | -5.76% |
| CCCCn1nc(NC(=O)c2cccs2)c2cc3cc(OC)ccc3nc21 | -8% [at 12 µM] |
| Nc1nc(-c2cc(O)ccc2[N+](=O)[O-])cc(-c2ccccc2)c1[N+](=O)[O-] | 1.04% |
| CCC(C)n1c(=N)c(C#N)cc2c(=O)n3cc(C)ccc3nc21 (stereo not drawn) | 5.65% |
| CCN(CC)CCNC(=O)c1sc2nc(-c3ccccc3)cn2c1C | 10.8% |
| C#CCOc1ccc(C2C(C#N)=C(N)Oc3cc(O)ccc32)cc1 (stereo not drawn) | 7.8% |
| COC(=O)C1=CN(Cc2ccc(OC)c(OC)c2)C=C(C(=O)OC)C1c1cccc(F)c1 | -13.2% |
| Cc1ccc(S(=O)(=O)c2cc3c(=O)n4ccccc4nc3n(C)c2=N)cc1 | -8.9% |
| COc1cc(C(=O)OCC(C)=O)cc(NC(=O)c2ccco2)c1OC | 5.21% |
| O=c1oc2c(CN3CCN(CCO)CC3)c(O)ccc2cc1-c1ccccn1 | -3.28% |
| CCN(CC)Cc1c(O)c(Cl)cc2c(C)cc(=O)oc12 | -0.263% |
| O=C(CCCn1c(=O)c2sccc2n(Cc2cc(=O)n3ccccc3n2)c1=O)NCc1ccco1 | -9.89% |

| Compound | activity change, negative = cytotoxicity |
| --- | --- |
| CCOC(=O)c1cc(-c2ccccc2)sc1NC(=O)CSc1nnc(N)s1 | -2.94% |
| COc1ccc(C2CC(c3cccs3)=NN2c2nc(C)c(C(C)=O)s2)cc1OC (stereo not drawn) | 82.2% |
| C=Cc1ccc(Cn2c(C)c(C(=O)NCc3cccc(C)c3)sc2=O)cc1 | -4.9% |
| Clc1cccc(CN2CCN(Cc3nc(CCc4ccccc4)no3)CC2)c1 | -15.3% |
| O=C(/C=C/c1ccccc1)C1=C(O)C(=O)N(CCO)C1c1ccc2c(c1)OCO2 (stereo not drawn) | -12.3% |
| CC1CCCCN1Cc1c(O)ccc2c(=O)c(-c3nc4ccccc4s3)coc12 (stereo not drawn) | -6.86% |
| CSc1ccc(Cn2c(C)c(C(=O)NCCC#N)sc2=O)cc1 | -0.568% |
| S=c1[nH]c2ccc(Cc3ccc4[nH]c(=S)[nH]c4c3)cc2[nH]1 | -20.1% |
| COc1ccc(C2C3=C(CCCC3=O)N(CC(=O)O)C3=C2C(=O)CCC3)cc1 | 5.62% |
| CCCCN1C=C(C(=O)OC)C(c2ccccc2Cl)C(C(=O)OC)=C1 | -13.7% |
| O=[N+]([O-])c1cccc(Nc2c3ccccc3nc3ccccc23)c1 | -22% |
| Cc1cccn2c(=O)c3cc(C(N)=S)c(=N)n(CCCOC(C)C)c3nc12 | -7.65% |
| COc1ccc(CCNC(=O)c2cc(S(=O)(=O)N3CCCCC3)c[nH]2)cc1OC | 15.3% |
| CCOc1ccc2nc(NCCCNS(=O)(=O)c3ccc(F)cc3)c(C#N)cc2c1 | -10.3% |
| CCc1nc2ccc(C(=O)NCCc3c[nH]c4ccccc34)cn2c1N(C=O)CCC(C)C | -10.7% |
| COc1ccccc1/C=N/Nc1nc(C)cc(=O)[nH]1 | -8.08% |
| O=c1oc2c(CN3CCCCC3)c(O)ccc2cc1-c1nc2ccccc2[nH]1 | -14.8% |
| CCOCCCNc1nc2nc3ccc(C)cn3c(=O)c2cc1C(=O)NCC1CCCO1 (stereo not drawn) | -3.04% |
| CCOc1ccc(C2C(C#N)=C(N)Oc3cc(O)ccc32)cc1OCC (stereo not drawn) | 5.38% |
